Measured values taken from PubChem BioAssay (NCATS).
Several values for one entry are separate records, joined by “and”; a condition that tells them apart may be missing. Identical values can stand only once. Records with an inconclusive call do not appear. Activity calls are given as the source filed them. Unless noted, the rule behind the calls is not given here.

Experiments:
[1] = qHTS Assay for Identifying Gametocytocidal Compounds (AID 743244; active = well fitted curve in the direction sought with a large enough effect; note: potency is the fitted concentration of half-maximal effect;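 for max response: % is set by controls: 0 for no effect and ±100 for the full control effect; actives lower the fluorescent signal which means gametocytes are killed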); conditions: P. falciparum 3D7 stage III-V gametocytes, alamarBlue, 72 h; max response: stronger effect = lower value
Summary of the method: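 In this qHTS viability screen, late-stage 3D7 gametocytes are incubated with compound for 72 h, then with alamarBlue for 24 h; reduced resorufin fluorescence marks killing.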

[2] = qHTS profiling of the MIPE4 collection as inhibitors of Plasmodium falciparum (3D7) proliferation (AID 743344);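 note: scaled between DMSO vehicle wells and 0.29 µM artemisinin as full inhibition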; conditions: P. falciparum 3D7 in erythrocytes, SYBR Green DNA fluorescence, 72 h; at 28.5 µM (top of the series) unless noted
Summary of the method: (§1)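 Parasite DNA was quantified by SYBR Green I fluorescence (ex 485, em 535 nm) after overnight lysis in saponin/Triton buffer at room temperature. Cultures at 0.3% parasitemia and 2.5% hematocrit were first exposed to compound for 72 h at 37 C; signals were normalised to artemisinin (0.29 uM) and vehicle wells.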

[3] = qHTS profiling of the MIPE4 collection as inhibitors of Plasmodium falciparum (DD2) proliferation (AID 743345); conditions: P. falciparum Dd2 in erythrocytes, SYBR Green DNA, 72 h; at 28.5 µM (top of the series) unless noted
Summary of the method: as §1

[4] = qHTS profiling of the MIPE4 collection as inhibitors of Plasmodium falciparum (DD2) proliferation (Rep 2) (AID 743346); conditions: P. falciparum Dd2 in erythrocytes, SYBR Green DNA, 72 h; at 28.5 µM (top of the series) unless noted
Summary of the method: as §1

Structure (SMILES) | max response [1] | parasite growth, % of DMSO control [2] | parasite growth remaining, % of DMSO control (lower = more inhibition) [3] | parasite growth, % of control (lower = inhibition) [4] | Potency [1]
N=C(N)c1ccc2cc(OC(=O)c3ccc(N=C(N)N)cc3)ccc2c1 | 6.62% (inactive) | 6.93% | 9.8% | 14% | –
COCCCN1CCC(NC(=O)c2cc(Cl)c(N)c3c2OCC3)CC1 | – | 28.3% | 51.1% | 38% | –
O=P(O)(O)C(O)(Cn1ccnc1)P(=O)(O)O | 13.2% (inactive) | 103% [at 9.64 µM] | – | 94.2% [at 9.64 µM] | –
O=C(NOCC1CC1)c1ccc(F)c(F)c1Nc1ccc(I)cc1Cl | – | 24.6% | 91.6% | 56.1% | –
CC(C)Oc1ccc2c(=O)c(-c3ccccc3)coc2c1 | -8.04% (inactive) and -1.57% (inactive) | 75.9% | 89.9% | 60% | –
COC(=O)C1=C(C)NC(C)=C(C(=O)OC(C)C)C1c1cccc2nonc12 (configuration not stated) | 3.5% (inactive) | 51.5% | 96.4% | 120% | –
CCN(CC)CCOc1ccc(Cc2ccccc2)cc1 | – | 58.8% | 74.1% | 36.4% | –
Clc1ccc(C(Cn2ccnc2)OCc2ccc(Sc3ccccc3)cc2)c(Cl)c1 (configuration not stated) | – | 5.64% | 6.46% | 18.3% | –
CN1CCC(=C2c3ccccc3CCc3sccc32)CC1 | – | 8.53% | 50.7% | 14.9% | –
Clc1ccc(C(Cn2ccnc2)OCc2ccsc2Cl)c(Cl)c1 (configuration not stated) | – | 4.99% | 7.57% | 15.9% | 6.31 µM (active)
NC(=O)Cc1cccc(C(=O)c2ccccc2)c1N | 5.12% (inactive) | – | 98.5% | – | –
CN(C)[C@@H](CCOc1cccc2ccccc12)c1ccccc1 | – | 18.8% | 14.4% | – | –
CN(C)C(=O)[C@H](O)[C@H](Cc1ccccc1)NC(=O)c1cc2cc(Cl)ccc2[nH]1 | – | 6.18% | 54.1% | 13.9% | –
CCC(C)(Oc1ccc(C2(c3ccc(OC(C)(CC)C(=O)O)cc3)CCCCC2)cc1)C(=O)O (configuration not stated) | 16.5% (inactive) | 100% | 98.3% | 73.7% | –
COC(=O)N[C@H](C(=O)N[C@@H](Cc1ccccc1)[C@@H](O)CN(Cc1ccc(-c2ccccn2)cc1)NC(=O)[C@@H](NC(=O)OC)C(C)(C)C)C(C)(C)C | -11.7% (inactive) | 7.5% | 18.2% | 34.6% | –
CC[C@]1(O)C[C@H]2CN(CCc3c([nH]c4ccccc34)[C@@](C(=O)OC)(c3cc4c(cc3OC)N(C=O)[C@H]3[C@@](O)(C(=O)OC)[C@H](OC(C)=O)[C@]5(CC)C=CCN6CC[C@]43[C@@H]65)C2)C1 | 24.7% (inactive) | 19.3% | 18% | 19.1% | –
Cn1c(NCCN(CCO)CCCc2ccc([N+](=O)[O-])cc2)cc(=O)n(C)c1=O | 4.58% (inactive) | 5.83% | 76.1% | 7.33% | –
